A selection: hits, their analogues and other compounds. The true share with any hit is near 3.6%.
Pf apPOL block: Pf-apPOL inhibitors, biochemical, fluorescence. Recombinant Pf-apPOL, molecular beacon fluorescence, 1.5 h. 210,000 compounds, 0.25% hits. inhibition, % at 10 µM. Plasmodium falciparum apicoplast DNA polymerase (apPOL)
mHTT-CaM PPI inh: mutant huntingtin-calmodulin interaction inhibitors – biochemical, AlphaScreen, primary screen; AID 1671202, 2021; inhibition, % at 15 µM; 190,000 compounds, 3.6% hits; AlphaScreen His-mHTT/GST-CaM binding, luminescence;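 further: 0% = both proteins with DMSO and 100% = one protein alone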
The depositor's hits bear a star; · = no result given; + = active, no number. No stated cut-off is given here; in the data, active means inhibition above about 50%; inactive means the rest.

SMILES	Pf apPOL block	mHTT-CaM PPI inh
N#CC1=C(N)N(c2c(F)cccc2F)C2=C(C(=O)CCC2)C1c1cccnc1 (stereo not drawn)	-1.3	-3.0
O=C(Nc1nc2c(s1)CN(C(=O)COc1ccccc1)CC2)c1cnccn1	10.7	9.1
CC1(C)OC(=O)N2CCn3c(cc4ccccc43)C21C (stereo not drawn)	·	2.7
O=C(CN(c1cccc(C(F)(F)F)c1)S(=O)(=O)c1ccccc1)Nc1cccc(Cl)c1	22.3	86.0*
COc1ccccc1CC(=O)Nc1cc(C)ccn1	-0.9	-1.7
Oc1ccc(/C=C/c2ccc3cccc(O)c3n2)cc1Br	4.1	62.0*
Cc1noc(C)c1S(=O)(=O)N1CCC(CC(=O)NCc2ccco2)CC1	1.3	-8.0
CN(C)CC(O)Cn1c2ccccc2c2ccccc21 (stereo not drawn)	-9.9	0.6
CC1=C(C#N)C(=O)N(CC(C)O)C(=O)/C1=C\c1ccc(-c2ccc(Cl)cc2)o1 (stereo not drawn)	-13.4	22.0
COc1ccc(Br)cc1C=C1Oc2c(ccc3c2CN(Cc2ccccn2)CO3)C1=O	-197.3	100.3*
COc1ccc(C(=O)N2CCN(Cc3ccccc3Br)CC2)cc1	-3.1	0.7
COc1ccc(-c2csc(=Nc3ccccc3)n2CCO)cc1F	-2.6	53.0*
CC1C(=O)N(Cc2cn(Cc3ccco3)nn2)CCS(=O)(=O)N1Cc1ccc(-c2ccccc2)cc1 (stereo not drawn)	-0.8	62.7*
CCCn1ncc(N2CCC(C(=O)Nc3ccc(OCC)cc3)CC2)cc1=O	-1.1	3.3
CSc1ncccc1C(N)=O	1.5	·
O=C(NCC1CCN(c2cc(-c3ccncc3)[nH]n2)CC1)c1ccc2c(c1)OCO2	-1.0	9.1
O=[N+]([O-])c1cc(CN2CCOCC2)c(O)c2ncccc12	-45.6	100.0*
COc1cc(C=C2Oc3c(ccc4c3CN(Cc3ccccn3)CO4)C2=O)cc(OC)c1OC	-35.9	100.3*
COc1cccc(C=Nc2cc(C)cc(C)c2O)c1O	-3.9	50.0*
Cc1cccc(NC(=O)N2CCC3(CC2)Nc2cc(F)ccc2-n2cccc23)c1	-0.2	55.0*
Cc1ccccc1NC(=O)c1csc(-c2ccc(C)n2C)n1	-5.4	-5.9
CCC(=O)N1c2ccccc2N(S(=O)(=O)c2ccc(C)cc2)C1c1ccc(N(C)C)cc1 (stereo not drawn)	3.5	53.0*
CC1CC=C2C(C#N)=C(N)C(C#N)(C#N)C(c3cccc(Cl)c3)C2C1 (stereo not drawn)	0.5	70.0*
O=[N+]([O-])c1cccc(-c2nnc(-c3ccc(F)cc3)o2)c1	-1.6	2.0
Cc1ccc(S(=O)(=O)N=C2C=C(Nc3cccc(C(=O)O)c3)C(=O)c3ccccc32)cc1	3.9	62.0*
SMILES	Pf apPOL block	mHTT-CaM PPI inh
COc1ccccc1NC(=O)C1=C(C)Nc2nc3ccccc3n2C1c1ccc(Cl)cc1 (stereo not drawn)	-0.5	51.0*
Cc1ccccc1OCC(=O)N1CCCC2(C1)Nc1ccccc1NC2=NC(C)(C)C (stereo not drawn)	6.3	74.6*
CC(C)NC(=O)Cn1cccc1-c1nc(-c2ccccc2)cs1	-1.1	-3.1
Cc1c(C(=O)O)sc2ncn(CC(=O)Nc3cccc(C(F)(F)F)c3)c(=O)c12	-1.3	3.0
COC(=O)c1ccc(N2CCN(C)CC2)c(NC(=O)Cc2ccccc2)c1	-0.4	-8.2
CC1(C)CC(=O)C2=C(C1)N(c1ccc([N+](=O)[O-])cc1)C(N)=C(C#N)C2c1ccc(F)cc1 (stereo not drawn)	-4.2	5.0
CCCCN(CC)C(=O)c1cc2cc3ccc(OC)cc3nc2s1	-3.3	8.0
CCOc1ccc(C(=O)Nc2cc(Cl)ccc2C)nn1	-0.3	-13.6
Cn1nc(C(=O)NCc2ccccc2)c2c1CCN(C(=O)COc1ccc(Cl)cc1)C2	-7.2	86.6*
Cc1cc(C(=O)N2CCC(c3noc(N)c3C(C)C)CC2)c(C)o1	-4.4	-0.6
COc1ccc(C)cc1N1CCN(C(=O)c2ccc(Cl)cc2Cl)C(C)C1=O (stereo not drawn)	-2.4	7.0
O=C(c1ccccc1)N1CCCC(c2ccnc(-c3ccc(F)cc3)n2)C1 (stereo not drawn)	-4.3	12.8
O=C(NC1CCCCC1)c1cccc(-c2cnc(N3CCCC3)nc2)c1	3.9	-5.8
CCc1ccc(NC(=O)N2CCC(n3cnc4cc(F)ccc4c3=O)CC2)cc1	-9.6	-6.7
Cc1ccc(S(=O)(=O)NC2CCN(C(=O)C3CCCO3)CC2)cc1 (stereo not drawn)	-1.3	-3.3
Cc1noc(C)c1CCC(=O)N1CCN(C(=O)C2CC2c2cccs2)CC1 (stereo not drawn)	-3.2	-11.3
O=C(c1ccc(Cn2c(=O)[nH]c3ccccc3c2=O)cc1)N1CCc2ccccc2C1	-6.4	59.8*
CC1CCCCN1C(=O)c1ccccc1N1CCC(NC(=O)C2CCC2)CC1 (stereo not drawn)	-13.7	8.2
CC(C)CC(C(=O)Nc1nc2ccccc2s1)N1C(=O)c2ccccc2C1=O (stereo not drawn)	25.6	99.0*
Cc1ccc(CNC(=O)N2CCC(N3CCN(Cc4ccccc4)C3=O)CC2)cc1	-12.4	-3.5
COc1ccc(C2C3=C(CCCC3=O)Nc3nc(SC)nn32)cc1OC (stereo not drawn)	-2.5	-7.0
CCn1ccc2oc(C)c(C(=O)N3CCN(c4cccc(C)c4C)CC3)c2c1=O	-4.3	66.3*
Cc1c(Cl)c(C)c(C=O)c(O)c1Br	-3.2	78.6*
Cc1ccc(CNC(=O)c2cn3ccc(C)cc3n2)cc1	0.5	-4.8
Cc1ccccc1CSCc1ccc(C(=O)O)o1	-6.5	5.0
SMILES	Pf apPOL block	mHTT-CaM PPI inh
Oc1c(C=NCc2ccc(Cl)cc2Cl)[nH]c2ccc(Br)c(Cl)c12	0.5	58.0*
O=C(NCc1ccco1)N1CCC2(CC1)Nc1cc(F)ccc1-n1cccc12	2.8	47.1
CCN(CC)C(=O)c1cc2c(s1)CCC(C(=O)NCc1ccncc1)C2 (stereo not drawn)	-2.3	-0.3
O=C(CN1CCCCC1)NCC12CC3CC(CC(C3)C1)C2	0.0	-0.1
O=C1C(=Cc2ccc3c(c2)OCO3)Oc2c1ccc1c2CN(Cc2cccnc2)CO1	-167.5	24.9
CCCc1ccc(Oc2cn[nH]c2-c2ccc(O)c(C)c2O)cc1	-7.0	90.1*
O=C(CSc1nnc(NC(=O)c2ccc3c(c2)OCO3)s1)OCc1ccccc1	-1.9	-10.2
O=C(Nc1nc(-c2ccccn2)cs1)c1cc(-c2ccco2)on1	-212.7	99.6*
NC1=C([N+](=O)[O-])C(=O)c2ccccc21	-15.4	2.0
CCn1cc(C(=O)NCCc2ccc(Cl)cc2)c(S(=O)(=O)N2CCSCC2)n1	-30.0	-9.7
CCOc1cccc(C(Nc2cccc(C)n2)c2ccc3ccc(C)nc3c2O)c1 (stereo not drawn)	-58.2	70.0*
CC(=O)N1CCC(CCOc2ccccc2)CC1	-3.4	-7.7
Cn1nc(-c2nc(Cc3ccccc3)no2)c2c1CCN(C(=O)c1ccccn1)C2	-2.2	18.0
CCN(CC)C(=O)c1cc2c(s1)CCC(C(=O)Nc1ccc3c(c1)OCCO3)C2 (stereo not drawn)	-6.4	1.8
O=C1CN(C(=O)c2ccc(F)cc2)C(c2ccc(F)cc2)c2cc(F)ccc2N1 (stereo not drawn)	-9.8	3.0
N#CC1=C(N)Oc2cc(N)ccc2C1c1ccc(Cl)cc1 (stereo not drawn)	-2.6	15.6
CCN(CC)S(=O)(=O)N1CCCC(C(=O)NCc2ccc(F)cc2)C1 (stereo not drawn)	-7.7	-8.0
Cc1ccc(NC(=O)C2CCCN(c3nnc4ccccn34)C2)cc1F (stereo not drawn)	-1.4	-6.2
Cc1c(C(=O)Nc2ccc(C(C)C)cc2)cccc1[N+](=O)[O-]	-5.4	-3.2
CCOc1ccc(NC(=O)N2CCC3(CC2)c2cccn2-c2ccc(C)cc2N3CC)cc1	-2.8	51.7*
